Values joined by “and” are separate entries in the source; they are usually repeats but may differ in a detail not shown here. Identical values can stand only once. Records with an inconclusive call do not appear. Active and inactive are the calls of the source. Unless noted, calls follow the shape of the dose curve; as a rule, active = well fitted curve in the direction sought with a large enough effect in the repeat runs; inconclusive = weak or mixed curves; inactive = no such curve, though single readings can be large; an effect the other way counts as inactive or inconclusive.
Experiments:
[1] = qHTS assay to identify small molecule antagonists of the estrogen related receptor (ERR) signaling pathway from Tox21 library - cell viability counter screen (AID 1224834); also: nearly all actives have a fitted effect of over 30% in size; also: potency is read from the fitted curve at half-maximal effect
Summary of the method: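 ERR reporter cells were plated 6 h before compound addition, then exposed to test compounds in DMSO for 17.5 h at 37 C. Viability was read as CellTiter-Fluor fluorescence after a 30-minute incubation at 37 C.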

[2] = target: Luciferin 4-monooxygenase (Photinus pyralis) (UniProt P08659); assay: qHTS assay to identify small molecule inhibitors of firefly luciferase (AID 1224835); also: nearly all actives have a fitted effect of over 25% in size
Luciferin 4-monooxygenase (Photinus pyralis), sequence (P08659 whole entry, looked up): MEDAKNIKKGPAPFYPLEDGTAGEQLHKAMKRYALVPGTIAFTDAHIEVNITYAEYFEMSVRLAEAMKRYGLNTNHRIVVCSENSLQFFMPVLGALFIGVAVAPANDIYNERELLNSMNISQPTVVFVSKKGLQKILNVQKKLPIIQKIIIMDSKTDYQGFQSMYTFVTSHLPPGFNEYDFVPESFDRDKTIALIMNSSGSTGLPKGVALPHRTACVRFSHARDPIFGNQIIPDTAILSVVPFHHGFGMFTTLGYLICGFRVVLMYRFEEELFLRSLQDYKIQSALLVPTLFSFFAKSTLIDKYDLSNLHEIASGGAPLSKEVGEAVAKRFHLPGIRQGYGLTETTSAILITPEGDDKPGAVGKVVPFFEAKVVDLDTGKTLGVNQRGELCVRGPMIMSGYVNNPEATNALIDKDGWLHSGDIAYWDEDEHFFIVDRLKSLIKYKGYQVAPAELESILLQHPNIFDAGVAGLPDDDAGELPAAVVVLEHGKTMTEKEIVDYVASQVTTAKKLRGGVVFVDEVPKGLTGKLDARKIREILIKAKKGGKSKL
Summary of the method: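 Quantitative HTS format; KM concentrations of both substrates. Purified P. pyralis FLuc activity quantified from luminescence images.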

[3] = qHTS assay to identify small molecule agonists of the constitutive androstane receptor (CAR) signaling pathway - cell viability counter screen (AID 1224836); also: nearly all actives have a fitted effect of over 45% in size
Summary of the method: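 Counter screen multiplexed with the CAR reporter readout: HepG2 cells co-transfected with hCAR and the CYP2B6-2.2kb construct receive a 15-concentration compound series and 0.75 uM PK11195 (final), then CellTiter-Fluor fluorescence is read after 23 h.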

[4] = qHTS assay to identify small molecule antagonists of the constitutive androstane receptor (CAR) signaling pathway - cell viability counter screen (AID 1224837); also: nearly all actives have a fitted effect of over 45% in size
Summary of the method: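 HepG2 cells stably expressing hCAR and a CYP2B6-2.2kb reporter were plated and pre-incubated 4 hr at 37 C/5% CO2, then given compounds at 15 concentrations plus 50 nM CITCO (final). After 23 hr, viability was read by CellTiter-Fluor fluorescence.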

[5] = target: Nuclear receptor subfamily 1 group I member 3 (Homo sapiens) (UniProt Q14994); assay: qHTS assay to identify small molecule antagonists of the constitutive androstane receptor (CAR) signaling pathway (AID 1224838); also: nearly all actives have a fitted effect of over 40% in size
Nuclear receptor subfamily 1 group I member 3 (Homo sapiens), sequence (Q14994 whole entry, looked up): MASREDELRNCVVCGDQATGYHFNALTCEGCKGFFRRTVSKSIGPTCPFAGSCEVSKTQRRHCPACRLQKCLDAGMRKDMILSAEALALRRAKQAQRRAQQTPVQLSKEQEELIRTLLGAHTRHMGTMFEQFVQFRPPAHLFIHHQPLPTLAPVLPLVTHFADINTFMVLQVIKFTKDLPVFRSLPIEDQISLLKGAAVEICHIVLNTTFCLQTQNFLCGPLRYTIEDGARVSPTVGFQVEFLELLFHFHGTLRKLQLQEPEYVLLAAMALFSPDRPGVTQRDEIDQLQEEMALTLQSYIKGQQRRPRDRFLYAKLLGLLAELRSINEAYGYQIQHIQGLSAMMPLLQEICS
Summary of the method: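 HepG2 cells stably co-transfected with hCAR and a CYP2B6-2.2kb luciferase reporter were seeded 4 h before compound addition at 15 concentrations. Cells were stimulated with 50 nM CITCO (final) for 24 h at 37 C; luciferase luminescence was then read.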

[6] = target: Nuclear receptor subfamily 1 group I member 3 (Homo sapiens) (UniProt Q14994); assay: qHTS assay to identify small molecule agonists of the constitutive androstane receptor (CAR) signaling pathway (AID 1224839); also: nearly all actives have a fitted effect of over 15% in size
Summary of the method: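 A 15-concentration quantitative screen uses HepG2 cells co-transfected stably with human CAR and CYP2B6-2.2kb reporter. Treatment lasts 24 h with 0.75 uM PK11195 final present; ONE-Glo luminescence is the signal.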

[7] = qHTS assay to identify small molecule antagonists of the estrogen related receptor signaling pathway with the pleiotropic PPARgamma coactivator (PGC) from Tox21 10K library - cell viability counter screen (AID 1224840; active = well fitted cell-killing curve with a large enough effect in the repeat runs, not every such curve was filed as active; also: nearly all actives have a fitted effect of over 40% in size)
Summary of the method: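 PGC/ERR cells were seeded at 2,000 cells/well and left 6 hours at 37 C/5% CO2 before pin-tool addition of compounds in DMSO. After 17.5 hours at 37 C, CellTiter-Fluor was added and fluorescence read 30 minutes later.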

[8] = qHTS assay to identify small molecule antagonists of the estrogen related receptor signaling pathway with the pleiotropic PPARgamma coactivator (PGC) from Tox21 10K library (AID 1224841; call rule not given here; also: actives are mostly falling curves and most rising ones were filed inactive; nearly all actives have a fitted effect of over 50% in size; also: potency is read from the fitted curve at half-maximal effect)
Summary of the method: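 PGC/ERR reporter cells were seeded at 2,000 cells/well and held 6 hours at 37 C/5% CO2 before pin-tool addition of compounds in DMSO. After 18 hours at 37 C, One-Glo was added and luminescence read after 30 minutes at room temperature.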

[9] = qHTS assay to identify small molecule agonists of the estrogen related receptor signaling pathway with the pleiotropic PPARgamma coactivator (PGC) from Tox21 10K library (AID 1224842); also: nearly all actives have a fitted effect of over 15% in size
Summary of the method: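 PGC/ERR reporter cells (NTP line) were seeded 2,000 per well, rested 6 h at 37 C/5% CO2, then pin-dosed with compounds in DMSO for 18 h at 37 C; luciferase read by One-Glo luminescence after 30 min at room temperature.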

[10] = target: Thyrotropin receptor (Homo sapiens) (UniProt P16473); assay: qHTS assay to identify small molecule agonists of the thyroid stimulating hormone receptor (TSHR) signaling pathway (AID 1224843; calls by dose curve; also: nearly all actives have a fitted effect of over 45% in size)
Thyrotropin receptor (Homo sapiens), sequence (P16473 whole entry, looked up): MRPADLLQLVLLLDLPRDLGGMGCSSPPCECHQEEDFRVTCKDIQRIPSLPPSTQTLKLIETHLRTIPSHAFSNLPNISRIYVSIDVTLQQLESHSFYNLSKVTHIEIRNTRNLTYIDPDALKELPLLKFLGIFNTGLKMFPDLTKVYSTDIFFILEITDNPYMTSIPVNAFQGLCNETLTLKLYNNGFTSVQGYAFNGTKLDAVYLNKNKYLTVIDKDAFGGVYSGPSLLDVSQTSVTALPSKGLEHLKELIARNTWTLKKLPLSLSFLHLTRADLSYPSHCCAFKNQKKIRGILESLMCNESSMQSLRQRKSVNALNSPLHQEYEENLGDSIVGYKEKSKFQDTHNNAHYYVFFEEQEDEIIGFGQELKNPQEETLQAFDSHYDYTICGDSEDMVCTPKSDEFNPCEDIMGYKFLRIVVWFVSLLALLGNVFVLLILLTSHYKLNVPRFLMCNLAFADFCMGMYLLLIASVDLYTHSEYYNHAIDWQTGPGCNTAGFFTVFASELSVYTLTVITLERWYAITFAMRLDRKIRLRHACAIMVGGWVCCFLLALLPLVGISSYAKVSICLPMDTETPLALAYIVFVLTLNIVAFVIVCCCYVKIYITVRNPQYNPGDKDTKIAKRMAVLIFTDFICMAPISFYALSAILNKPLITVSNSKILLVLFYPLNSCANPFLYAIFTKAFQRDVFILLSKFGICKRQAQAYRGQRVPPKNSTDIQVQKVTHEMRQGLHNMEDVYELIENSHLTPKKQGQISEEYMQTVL
Summary of the method: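 Cell line HEK293 with TSHR; density 800/well. Exposure 30 min RT. Readout HTRF cAMP (cAMP-d2/anti-cAMP-cryptate), 1 h RT before reading.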

[11] = qHTS assay to identify small molecule agonists of the hypoxia (HIF-1) signaling pathway - cell viability counter screen (AID 1224844; calls by dose curve; also: nearly all actives have a fitted effect of over 50% in size; also: potency is read from the fitted curve at half-maximal effect)
Summary of the method: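 HRE-bla ME-180 cells in medium with 0.5% dialyzed FBS were preincubated 5 hrs at 37C, exposed to compounds for 17 hrs, then viability was read as CellTiter-Glo luminescence after 30 min at room temperature, in the reporter wells.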

[12] = qHTS assay to identify small molecule agonists of H2AX - cell viability counter screen (AID 1224847; calls by dose curve; also: top concentration of the series differs between compounds; nearly all actives have a fitted effect of over 30% in size)
Summary of the method: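 We seed wild-type CHO-K1 cells overnight, treat them for 3 hr at 37C with compounds in 15-concentration series, and quantify remaining viability by CellTiter-Glo luminescence.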

[13] = qHTS assay to identify small molecule antagonists of the estrogen related receptor (ERR) signaling pathway from Tox21 library (AID 1224848); also: nearly all actives have a fitted effect of over 50% in size; also: potency is read from the fitted curve at half-maximal effect
Summary of the method: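 Screening used an ERR reporter line supplied by NTP, exposed for 18 h at 37 C to library compounds delivered in DMSO. Signal was luciferase luminescence developed with ONE-Glo at room temperature for 30 min.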

[14] = qHTS assay to identify small molecule agonists of the estrogen related receptor (ERR) signaling pathway from Tox21 library (AID 1224849; calls by dose curve; also: nearly all actives have a fitted effect of over 15% in size); settings: ERR reporter cell line, ONE-Glo luciferase, 18 h
Summary of the method: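 ERR reporter cell line (NTP) seeded, rested 6 h at 37 C/5% CO2, then pinned with Tox21 compounds in DMSO. After 18 h at 37 C, ONE-Glo luciferase luminescence was read following 30 min at room temperature.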

[15] = qHTS RealTime-Glo MT Cell Viability Assay in HEK293 cells - 32 hour (AID 1224868); also: top concentration of the series differs between compounds; nearly all actives have a fitted effect of over 50% in size
Summary of the method: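 Viability tracked continuously by luminescence as live cells reduce a prosubstrate for NanoLuc; HEK293 cells preincubated 5 h, compound-treated at 37 C, and read at 0, 8, 16, 24, 32 and 40 h.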

[16] = qHTS RealTime-Glo MT Cell Viability Assay in HepG2 cells - 40 hour (AID 1224870); also: nearly all actives have a fitted effect of over 50% in size
Summary of the method: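 HepG2 cells mixed with RealTime-Glo MT reagents (NanoLuc plus cell-permeant prosubstrate) were seeded at 600 cells/well, incubated 5 h at 37 C/5% CO2, then pinned with compounds in DMSO; nonlytic luminescence tracked viability during 40 h treatment.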

[17] = qHTS assay to identify small molecule agonists of H2AX (AID 1224845; active = well fitted activation curve with a large enough effect in the signal ratio in the repeat runs, not every such curve was filed as active; the % refers to the signal ratio)
Summary of the method: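 Wild-type CHO-K1 cells plated overnight, then exposed 3 hr at 37C to compounds at 15 concentrations (0.76% DMSO). Lysed, then HTRF anti-pH2AX(S139)-cryptate/anti-H2AX-d2 detection after 24 hr at room temperature; emissions 665 and 620 nm.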

[18] = qHTS assay to identify small molecule agonists of the hypoxia (HIF-1) signaling pathway (AID 1224846; active = well fitted activation curve with a large enough effect in the signal ratio in the repeat runs, not every such curve was filed as active; the % refers to the signal ratio)
Summary of the method: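 HRE-bla ME-180 cells (beta-lactamase reporter under hypoxia response element) were plated at 2,000 cells/well in medium with 0.5% dialyzed FBS, rested 5 hrs, then given compounds in DMSO for 17 hrs at 37C, 5% CO2. Reporter induction was read with CCF4-AM FRET substrate.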

[19] = A CellTox Green Cytotoxicity Assay to monitor cytotoxicity in HEK293 cells - 0 hour (AID 1224869); also: nearly all actives have a fitted effect of over 50% in size
Summary of the method: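 HEK293 cells premixed with CellTox Green dye were seeded at 600 cells/well and left 5 h at 37 C/5% CO2 before pin transfer of 23 nL compound in DMSO. Fluorescence from dye bound to dead-cell DNA was read during 40 h treatment.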

[20] = qHTS RealTime-Glo MT Cell Viability Assay in HepG2 cells - 24 hour (AID 1224867); also: nearly all actives have a fitted effect of over 50% in size
Summary of the method: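 Viability was tracked continuously by NanoLuc luminescence from prosubstrate reduced by living HepG2 cells, at successive time points over 40 h of compound exposure. Cells with reagent were preincubated 5 h at 37 °C before compound addition.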

[21] = at 92.4 µM (top of the series) unless noted
% is scaled to controls: 0 for no effect and ±100 for the full control effect.

C[C@]12C/C(=C/O)C(=O)C[C@@H]1CC[C@@H]1[C@@H]2CC[C@@]2(C)[C@H]1CC[C@]2(C)O
active: Potency [1] 55 µM | Potency [8] 43.7 µM and 26.6 µM | Potency [11] 24.8 µM and 19 µM | Potency [13] 34.7 µM and 33.5 µM
inactive: Potency [2] | Potency [3] | Potency [4] | Potency [5] | Potency [6] | Potency [7] | Potency [9] | Potency [10] | Potency [12] | activity change, positive = activation ([14]; at 42.5 µM (top of the series)) -37.2% | activity change, positive = activation ([14]; at 92.4 µM (top of the series)) -61.4% | Potency [15] | Potency [16]

CC(C)C(Br)C(=O)NC(N)=O (centres undefined)
inactive: Potency [1] | Potency [2] | Potency [3] | Potency [4] | Potency [5] | Potency [6] | Potency [7] | Potency [10] | Potency [11] | Potency [17] | Potency [18] | Potency [12] | Potency [15] | Potency [19] | Potency [16]

CC(Cc1ccc2c(c1)OCO2)NO (centres undefined)
inactive: Potency [1] | Potency [2] | Potency [3] | Potency [4] | Potency [5] | Potency [6] | Potency [7] | Potency [8] | Potency [10] | Potency [11] | Potency [17] | Potency [18] | Potency [12] | Potency [13] | activity change, positive = activation [14, 21] -3.14% | Potency [20] | Potency [15] | Potency [19] | Potency [16]

CCCCc1ccccc1
inactive: Potency [1] | Potency [2] | Potency [3] | Potency [4] | Potency [5] | Potency [6] | Potency [7] | Potency [10] | Potency [11] | Potency [17] | Potency [12] | Potency [20] | Potency [15] | Potency [19] | Potency [16]

OCC(Br)CBr (centres undefined)
inactive: Potency [1] | Potency [2] | Potency [3] | Potency [4] | Potency [5] | Potency [6] | Potency [7] | Potency [10] | Potency [11] | Potency [17] | Potency [12] | Potency [20] | Potency [15] | Potency [19] | Potency [16]

Clc1ccc(C2(Cn3cncn3)OCCO2)c(Cl)c1
inactive: Potency [1] | Potency [2] | Potency [3] | Potency [4] | Potency [5] | Potency [6] | Potency [7] | Potency [8] | Potency [9] | Potency [10] | Potency [11] | Potency [17] | Potency [13] | activity change, positive = activation [14, 21] -6.38% | Potency [20] | Potency [16]

COc1cnc(OC)n2nc(NS(=O)(=O)c3c(OCC(F)F)cccc3C(F)(F)F)nc12
inactive: Potency [1] | Potency [2] | Potency [3] | Potency [4] | Potency [5] | Potency [6] | Potency [7] | Potency [8] | Potency [11] | Potency [17] | Potency [12] | Potency [13] | activity change, positive = activation [14, 21] 0.129% | Potency [20] | Potency [15] | Potency [19] | Potency [16]

C[C@@H]1CC2=CC(=O)CC[C@@H]2[C@H]2CC[C@@]3(C)[C@@H](CC[C@]3(C)O)[C@@H]21
inactive: Potency [1] | Potency [2] | Potency [3] | Potency [4] | Potency [5] | Potency [6] | Potency [7] | Potency [9] | Potency [10] | Potency [11] | Potency [17] | Potency [12] | activity change, positive = activation [14, 21] -28.8% [at 42.5 µM] | Potency [20] | Potency [16]
active: Potency [13] 23.7 µM

CCCCCON=O
active: Potency [8] 30.7 µM
inactive: Potency [1] | Potency [2] | Potency [3] | Potency [4] | Potency [5] | Potency [6] | Potency [7] | Potency [9] | Potency [10] | Potency [11] | Potency [17] | Potency [18] | Potency [13] | activity change, positive = activation [14, 21] -5.1% | Potency [20] | Potency [15] | Potency [19] | Potency [16]

CSC(C)(C)/C=N/O
inactive: Potency [1] | Potency [2] | Potency [3] | Potency [4] | Potency [5] | Potency [6] | Potency [7] | Potency [10] | Potency [11] | Potency [17] | Potency [12] | Potency [19] | Potency [16]

CNC(=O)/C=C(\C)OP(=O)(OC)OC
inactive: Potency [1] | Potency [2] | Potency [3] | Potency [4] | Potency [5] | Potency [6] | Potency [7] | Potency [8] | Potency [10] | Potency [11] | Potency [18] | Potency [12] | Potency [13] | activity change, positive = activation [14, 21] -0.497% | Potency [20] | Potency [15] | Potency [19] | Potency [16]

CC1(C)C(C=C(Cl)Cl)C1C(=O)OC(C#N)c1ccc(F)c(Oc2ccccc2)c1 (centres undefined)
inactive: Potency [1] | Potency [2] | Potency [3] | Potency [4] | Potency [5] | Potency [6] | Potency [7] | Potency [8] | Potency [9] | Potency [11] | Potency [17] | Potency [12] | activity change, positive = activation [14, 21] -26.4% | Potency [20] | Potency [15] | Potency [16]

C=CCBr
inactive: Potency [1] | Potency [2] | Potency [3] | Potency [4] | Potency [5] | Potency [6] | Potency [7] | Potency [10] | Potency [11] | Potency [12] | Potency [20] | Potency [15] | Potency [16]

O=C(Cl)c1ccccc1F
inactive: Potency [1] | Potency [2] | Potency [3] | Potency [4] | Potency [5] | Potency [6] | Potency [7] | Potency [10] | Potency [11] | Potency [17] | Potency [18] | Potency [12] | Potency [20] | Potency [19] | Potency [16]
